# Data as given in publication PMC7862700, “An all-to-all approach to the identification of sequence-specific readers for epigenetic DNA modifications on cytosine”.
# How the values were obtained:
# Assay in all cases: DAPPL (digital affinity profiling via proximity ligation, sequencing); 10 mM Tris-HCl pH 7.5, 50 mM NaCl, 1 mM DTT, 4% glycerol, room temperature, 30 min; GST-TFs on glutathione beads, 16-mer random dsDNA library, 0.1% formaldehyde crosslink after washing; high values mean tight binding
# Settings in all cases: protein: recombinant; tags: N-terminal GST; dsDNA, one strand shown
# FLI1 = biological target: T1, FLI1 (Homo sapiens, UniProt Q01543 1-452)
# T1 sequence: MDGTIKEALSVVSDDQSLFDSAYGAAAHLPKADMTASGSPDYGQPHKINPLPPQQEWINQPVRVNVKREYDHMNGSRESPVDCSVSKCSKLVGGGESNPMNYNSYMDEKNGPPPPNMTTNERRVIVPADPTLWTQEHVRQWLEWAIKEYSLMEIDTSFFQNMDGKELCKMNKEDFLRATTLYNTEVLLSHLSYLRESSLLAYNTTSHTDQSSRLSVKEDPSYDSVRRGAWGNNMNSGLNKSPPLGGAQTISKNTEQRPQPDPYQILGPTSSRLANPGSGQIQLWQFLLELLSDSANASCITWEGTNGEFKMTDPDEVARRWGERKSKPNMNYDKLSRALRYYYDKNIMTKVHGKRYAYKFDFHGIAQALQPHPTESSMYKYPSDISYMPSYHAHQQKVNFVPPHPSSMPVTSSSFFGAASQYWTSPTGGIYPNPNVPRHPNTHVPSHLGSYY
# How it was run: (§1)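 GST fusions of human transcription factors were expressed in yeast and captured with glutathione beads. Once given DNA barcodes and pooled alongside a tag-only sample, they were incubated for 30 min at room temperature with 200 nmole of a random double-stranded 16-mer DNA library in Tris/NaCl/DTT/glycerol buffer, then washed, crosslinked (0.1% formaldehyde), proximity-ligated, PCR-amplified and sequenced on an Illumina NextSeq500. The binding signal of each hexamer is its read frequency for a factor divided by its frequency for the tag-only sample.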
# ELK1 = biological target: T2, ELK1 (Homo sapiens, UniProt P19419 1-428)
# T2 sequence: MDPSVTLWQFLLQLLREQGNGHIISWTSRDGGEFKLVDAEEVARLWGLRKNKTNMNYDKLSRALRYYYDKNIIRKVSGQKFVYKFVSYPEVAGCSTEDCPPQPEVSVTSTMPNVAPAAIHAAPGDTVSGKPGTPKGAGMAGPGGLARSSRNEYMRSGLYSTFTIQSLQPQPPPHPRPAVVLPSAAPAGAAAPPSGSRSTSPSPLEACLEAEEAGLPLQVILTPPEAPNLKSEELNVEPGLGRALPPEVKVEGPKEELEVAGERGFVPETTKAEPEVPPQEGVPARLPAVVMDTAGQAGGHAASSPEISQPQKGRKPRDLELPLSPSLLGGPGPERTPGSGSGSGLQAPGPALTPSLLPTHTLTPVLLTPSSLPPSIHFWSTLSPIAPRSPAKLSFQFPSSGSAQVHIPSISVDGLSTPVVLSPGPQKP
# How it was run: as §1
# GABPA = biological target: T3, GABPA (Homo sapiens, UniProt Q06546 1-454)
# T3 sequence: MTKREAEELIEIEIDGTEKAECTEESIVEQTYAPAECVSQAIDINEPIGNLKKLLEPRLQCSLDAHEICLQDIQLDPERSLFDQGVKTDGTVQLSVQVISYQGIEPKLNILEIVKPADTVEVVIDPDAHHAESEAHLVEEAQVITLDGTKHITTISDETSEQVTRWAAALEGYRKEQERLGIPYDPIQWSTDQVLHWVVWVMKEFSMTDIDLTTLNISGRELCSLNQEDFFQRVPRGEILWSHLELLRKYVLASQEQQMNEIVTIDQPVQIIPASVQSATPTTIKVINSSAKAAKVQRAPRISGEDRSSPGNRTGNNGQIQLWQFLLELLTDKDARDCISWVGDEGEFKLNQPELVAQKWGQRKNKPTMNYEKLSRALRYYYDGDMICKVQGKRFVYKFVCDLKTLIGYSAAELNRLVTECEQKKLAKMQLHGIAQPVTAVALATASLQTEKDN
# How it was run: as §1
# ERG = biological target: T4, ERG (Homo sapiens, UniProt P11308 1-479)
# T4 sequence: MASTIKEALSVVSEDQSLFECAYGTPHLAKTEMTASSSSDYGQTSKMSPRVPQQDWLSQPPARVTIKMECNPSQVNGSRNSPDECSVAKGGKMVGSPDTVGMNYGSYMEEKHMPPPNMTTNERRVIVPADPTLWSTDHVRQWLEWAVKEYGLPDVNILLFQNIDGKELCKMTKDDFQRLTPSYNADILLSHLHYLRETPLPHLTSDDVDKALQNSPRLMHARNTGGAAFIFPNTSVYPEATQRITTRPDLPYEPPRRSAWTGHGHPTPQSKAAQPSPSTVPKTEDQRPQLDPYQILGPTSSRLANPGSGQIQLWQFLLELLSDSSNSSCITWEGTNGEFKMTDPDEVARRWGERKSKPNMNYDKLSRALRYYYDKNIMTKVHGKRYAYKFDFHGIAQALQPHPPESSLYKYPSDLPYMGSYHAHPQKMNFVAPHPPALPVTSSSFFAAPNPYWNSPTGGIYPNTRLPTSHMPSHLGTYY
# How it was run: as §1
# ELF1 = ELF1 (Homo sapiens, UniProt P32519 1-619)
# How it was run: as §1
# EHF = biological target: T5, EHF (Homo sapiens, UniProt Q9NZC4 1-300)
# T5 sequence: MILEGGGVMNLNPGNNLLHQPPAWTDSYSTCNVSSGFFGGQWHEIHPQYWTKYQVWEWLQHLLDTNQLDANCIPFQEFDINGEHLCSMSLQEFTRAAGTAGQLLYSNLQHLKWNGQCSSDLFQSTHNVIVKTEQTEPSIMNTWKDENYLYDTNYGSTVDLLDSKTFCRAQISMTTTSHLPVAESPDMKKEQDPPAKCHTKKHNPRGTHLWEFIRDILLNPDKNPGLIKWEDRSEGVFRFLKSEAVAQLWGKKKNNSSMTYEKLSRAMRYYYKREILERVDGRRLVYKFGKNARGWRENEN
# How it was run: as §1
# SPI1 = SPI1 (Homo sapiens, UniProt P17947 1-270)
# How it was run: as §1
# SPIB = SPIB (Homo sapiens, UniProt Q01892 1-262)
# How it was run: as §1
# ELK3 = biological target: T6, ELK3 (Homo sapiens, UniProt P41970 1-407)
# T6 sequence: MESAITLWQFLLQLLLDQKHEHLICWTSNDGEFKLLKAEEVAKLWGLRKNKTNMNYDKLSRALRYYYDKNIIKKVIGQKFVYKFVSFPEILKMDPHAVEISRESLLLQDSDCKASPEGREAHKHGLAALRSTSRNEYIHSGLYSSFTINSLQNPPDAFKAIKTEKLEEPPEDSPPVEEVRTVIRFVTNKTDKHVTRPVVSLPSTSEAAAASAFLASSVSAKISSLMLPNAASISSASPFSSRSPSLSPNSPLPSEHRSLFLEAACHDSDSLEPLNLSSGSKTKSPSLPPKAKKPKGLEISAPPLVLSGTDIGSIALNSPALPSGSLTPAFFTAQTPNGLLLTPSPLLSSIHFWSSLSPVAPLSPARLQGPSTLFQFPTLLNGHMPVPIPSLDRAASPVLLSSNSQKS
# How it was run: as §1
# SPIB, sequence (Q01892 whole entry): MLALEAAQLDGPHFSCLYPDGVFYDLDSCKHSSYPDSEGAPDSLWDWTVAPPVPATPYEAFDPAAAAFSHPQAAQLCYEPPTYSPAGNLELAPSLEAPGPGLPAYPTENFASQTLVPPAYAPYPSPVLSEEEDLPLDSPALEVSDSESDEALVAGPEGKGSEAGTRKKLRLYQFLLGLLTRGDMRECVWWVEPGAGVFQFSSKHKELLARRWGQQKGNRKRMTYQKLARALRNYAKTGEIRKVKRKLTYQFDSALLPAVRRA
# ELF1, sequence (P32519 whole entry): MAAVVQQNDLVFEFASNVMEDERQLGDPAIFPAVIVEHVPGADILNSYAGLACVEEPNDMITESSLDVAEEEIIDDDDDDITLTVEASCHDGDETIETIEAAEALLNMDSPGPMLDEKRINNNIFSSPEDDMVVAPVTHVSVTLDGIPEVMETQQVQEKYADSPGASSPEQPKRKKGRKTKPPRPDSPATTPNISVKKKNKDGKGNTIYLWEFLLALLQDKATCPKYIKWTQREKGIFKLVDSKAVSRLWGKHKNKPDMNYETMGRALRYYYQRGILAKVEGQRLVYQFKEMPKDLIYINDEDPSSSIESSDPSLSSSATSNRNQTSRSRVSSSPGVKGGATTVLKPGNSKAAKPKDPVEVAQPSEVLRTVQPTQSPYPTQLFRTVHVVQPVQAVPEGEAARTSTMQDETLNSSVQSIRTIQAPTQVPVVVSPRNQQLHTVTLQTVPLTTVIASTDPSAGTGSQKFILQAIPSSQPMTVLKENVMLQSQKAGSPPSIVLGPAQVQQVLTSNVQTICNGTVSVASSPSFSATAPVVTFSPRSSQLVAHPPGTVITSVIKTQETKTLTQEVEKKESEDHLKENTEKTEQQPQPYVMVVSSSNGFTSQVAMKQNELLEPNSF
sequence,measurement,setting,value
TGTAAC,binding signal,FLI1,"1.29 fold enrichment (6-mer frequency, TF over GST control)"
same,binding signal,ELK1,"1.21 fold enrichment (6-mer frequency, TF over GST control)"
same,binding signal,GABPA,"1.09 fold enrichment (6-mer frequency, TF over GST control)"
same,binding signal,ERG,"1.18 fold enrichment (6-mer frequency, TF over GST control)"
same,binding signal,ELF1,"1.28 fold enrichment (6-mer frequency, TF over GST control)"
same,binding signal,EHF,"1.36 fold enrichment (6-mer frequency, TF over GST control)"
same,binding signal,SPI1,"1.36 fold enrichment (6-mer frequency, TF over GST control)"
same,binding signal,SPIB,"1.16 fold enrichment (6-mer frequency, TF over GST control)"
same,binding signal,ELK3,"1.2 fold enrichment (6-mer frequency, TF over GST control)"
